Assay results as given in PubChem BioAssay (NCATS).
Inconclusive results are not listed. Active and inactive are the calls of the source. Unless noted, calls follow the shape of the dose curve; as a rule, active = well fitted curve in the direction sought with a large enough effect; inconclusive = small, poorly fitted or top-dose-only effect, or another doubt; inactive = no such curve, though single readings can be large; an effect the other way counts as inactive or inconclusive.

Assays:
[1] = Nrf2 qHTS screen for inhibitors: Validation (AID 493153; active = well fitted inhibition curve with a large enough effect in the main read-out, with a control signal flat, not every such curve was filed as active); settings: Potency: luciferase luminescence; viability change: measured here: cytotoxicity max response
Method in brief: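 A549 cells carrying ARE-firefly luciferase reporter, 5000 cells/well in 5% FBS OPTI-MEM, treated with compound over a concentration series for 18-24 h at 37 C. Luciferase luminescence gave Nrf2 activity; CellTiter-Fluor fluorescence gave viability.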

[2] = Validation screen for small molecules that induce DNA re-replication in SW480 colon adenocarcinoma cells (AID 504364); also: potency is read from the fitted curve at half-maximal effect
Method in brief: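 SW480 cells (250/well) exposed 48 h at 37 C, 5% CO2, then Hoechst-stained 40 min. Nuclear DNA content imaged by fluorescence scanning (405 nm excitation, 500-530 nm emission); re-replication scored as increased nuclei with elevated intensity.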

[3] = molecular target: phosphoglycerate mutase (Leishmania major) (UniProt Q4Q090); assay: qHTS Validation Assay to Find Inhibitors of Phosphoglycerate Mutase (AID 504548); settings: Potency: inhibition qHTS; also: series mostly up to about 58 µM
Sequence of phosphoglycerate mutase (Leishmania major) (Q4Q090 1-553): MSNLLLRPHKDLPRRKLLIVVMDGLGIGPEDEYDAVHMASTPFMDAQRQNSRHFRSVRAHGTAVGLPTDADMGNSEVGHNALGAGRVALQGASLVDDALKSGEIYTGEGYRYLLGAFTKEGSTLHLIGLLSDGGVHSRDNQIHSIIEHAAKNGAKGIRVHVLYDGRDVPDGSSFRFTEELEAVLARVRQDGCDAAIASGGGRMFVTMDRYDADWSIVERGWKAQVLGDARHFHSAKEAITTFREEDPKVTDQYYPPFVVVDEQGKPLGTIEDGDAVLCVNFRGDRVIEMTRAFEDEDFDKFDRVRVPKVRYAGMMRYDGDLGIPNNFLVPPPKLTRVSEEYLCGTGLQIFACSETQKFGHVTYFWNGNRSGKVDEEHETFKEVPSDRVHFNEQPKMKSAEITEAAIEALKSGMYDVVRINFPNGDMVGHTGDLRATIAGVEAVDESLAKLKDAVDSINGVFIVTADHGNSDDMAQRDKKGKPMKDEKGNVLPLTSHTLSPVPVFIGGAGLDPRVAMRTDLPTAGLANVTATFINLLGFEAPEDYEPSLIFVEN
Method in brief: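 Lm PGAM at 1.25 nM final with substrate in 100 mM TEA pH 7.6, 5 mM MgCl2, 0.01% Tween-20; 45 min at room temperature. Kinase-GloPlus added, 10 min, end-point luminescence read.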

[4] = qHTS for Inhibitors of ATXN expression: Validation of Cytotoxic Assay (AID 588349)
Method in brief: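 HEK293 cells treated with titrated compound for 72 hr at 37 degrees C; viability read as intracellular ATP by CellTiter Glo luminescence.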

[5] = qHTS for Inhibitors of ATXN expression: Validation (AID 588378); also: nearly all actives have a fitted effect of over 75% in size; also: potency is read from the fitted curve at half-maximal effect
Method in brief: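 Compounds were pinned onto attached HEK293 cells carrying an ATXN2-firefly luciferase construct and incubated 24 hrs at 37 degrees C. Each well then received a fluorescent viability reagent followed by luciferase substrate for end-point luminescence.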

[6] = molecular target: Galactokinase (Homo sapiens) (UniProt P51570); assay: qHTS Validation Assay for Inhibitors of Human Galactokinase (GALK) (AID 493189)
Sequence of Galactokinase (Homo sapiens) (P51570 whole entry, looked up): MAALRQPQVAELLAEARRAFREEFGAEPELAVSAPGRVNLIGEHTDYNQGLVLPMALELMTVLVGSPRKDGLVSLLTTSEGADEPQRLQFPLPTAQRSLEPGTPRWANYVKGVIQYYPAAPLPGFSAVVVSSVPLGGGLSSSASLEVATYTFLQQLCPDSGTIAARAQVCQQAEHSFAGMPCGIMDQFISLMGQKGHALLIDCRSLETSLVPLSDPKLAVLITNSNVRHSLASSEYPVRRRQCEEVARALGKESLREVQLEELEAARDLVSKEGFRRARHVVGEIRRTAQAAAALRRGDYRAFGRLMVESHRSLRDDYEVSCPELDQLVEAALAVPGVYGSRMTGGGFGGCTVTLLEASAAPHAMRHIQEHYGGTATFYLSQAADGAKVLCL
Method in brief: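 5 nM GALK / 100 uM galactose / 35 uM ATP, 20 mM HEPES pH8.0, 5 mM MgCl2, 60 mM NaCl, 1 mM DTT, 0.01% BSA (final). RT 1 h; Kinase-Glo Plus luminescence.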

[7] = molecular target: Phosphoglycerate kinase, glycosomal (Trypanosoma brucei brucei) (UniProt P07378); assay: qHTS Validation Assay to Find Inhibitors of Phosphoglycerate Kinase (AID 504547)
Sequence of Phosphoglycerate kinase, glycosomal (Trypanosoma brucei brucei) (P07378 whole entry, looked up): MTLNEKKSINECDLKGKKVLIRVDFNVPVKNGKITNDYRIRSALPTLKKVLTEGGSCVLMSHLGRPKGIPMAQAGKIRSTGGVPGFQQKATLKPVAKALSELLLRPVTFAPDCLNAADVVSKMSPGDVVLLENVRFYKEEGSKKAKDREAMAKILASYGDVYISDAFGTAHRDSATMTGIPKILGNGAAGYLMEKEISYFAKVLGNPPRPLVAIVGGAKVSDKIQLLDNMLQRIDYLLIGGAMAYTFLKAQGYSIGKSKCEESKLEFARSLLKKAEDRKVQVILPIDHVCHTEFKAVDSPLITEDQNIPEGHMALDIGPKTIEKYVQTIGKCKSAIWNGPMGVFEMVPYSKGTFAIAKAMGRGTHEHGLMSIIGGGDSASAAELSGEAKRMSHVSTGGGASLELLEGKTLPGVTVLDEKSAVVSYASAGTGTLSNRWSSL
Method in brief: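 Substrate/PGK mix plus compound; reaction started with GAPDH (100nM final) to form 1,3-BPG; 60 min RT; Kinase-Glo Plus 10 min; luminescence. TEA 100mM pH 7.6, MgCl2 5mM, Tween-20 0.01%.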

[8] = molecular target: Ubiquitin carboxyl-terminal hydrolase 1 (Homo sapiens) (UniProt O94782); assay: Inhibitors of USP1/UAF1: Pilot qHTS (AID 504865);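 also: rhodamine fluorescence freed from ubiquitin-rhodamine substrate followed over time; top concentration of the series differs between compounds; nearly all actives have a fitted effect of over 35% in size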
Sequence of Ubiquitin carboxyl-terminal hydrolase 1 (Homo sapiens) (O94782 whole entry, looked up): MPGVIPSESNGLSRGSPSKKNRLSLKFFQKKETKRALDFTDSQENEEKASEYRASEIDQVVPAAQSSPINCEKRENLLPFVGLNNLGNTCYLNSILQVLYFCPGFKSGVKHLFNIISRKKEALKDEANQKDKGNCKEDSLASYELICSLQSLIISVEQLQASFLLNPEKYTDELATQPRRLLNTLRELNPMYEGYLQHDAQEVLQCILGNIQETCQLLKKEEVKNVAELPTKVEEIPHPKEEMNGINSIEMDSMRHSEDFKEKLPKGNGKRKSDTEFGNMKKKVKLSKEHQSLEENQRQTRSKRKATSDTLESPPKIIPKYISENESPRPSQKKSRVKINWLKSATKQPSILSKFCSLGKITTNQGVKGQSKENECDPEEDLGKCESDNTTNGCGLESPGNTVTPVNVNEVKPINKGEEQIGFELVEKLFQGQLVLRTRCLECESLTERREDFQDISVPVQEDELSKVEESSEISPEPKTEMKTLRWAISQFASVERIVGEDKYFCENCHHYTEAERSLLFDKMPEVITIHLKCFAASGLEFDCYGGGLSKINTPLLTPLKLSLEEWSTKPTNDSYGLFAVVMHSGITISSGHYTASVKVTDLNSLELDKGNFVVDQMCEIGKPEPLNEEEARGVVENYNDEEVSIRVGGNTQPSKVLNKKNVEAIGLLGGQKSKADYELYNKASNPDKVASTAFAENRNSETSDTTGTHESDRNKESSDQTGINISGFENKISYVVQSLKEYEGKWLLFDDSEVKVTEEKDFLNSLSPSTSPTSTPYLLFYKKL
Method in brief: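 In 50mM HEPES pH 7.8 containing 0.5mM EDTA, 1mM TCEP, 0.1 mg/ml BSA and 0.01% Tween-20, 1nM USP1/UAF1 is exposed to compound for 15 min, then Ub-Rho (150nM final) is added and fluorescence is read over time.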

[9] = qHTS for Inhibitors of Cell Surface uPA Generation: Validation Assay (AID 493164)
Method in brief: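 RAW 264.7 cells (4000/well) were plated overnight, then exposed for 18 h at 37 C, 5% CO2 to compounds in a 7-point 1:5 titration (2.45 nM–38.3 uM final). Intracellular ATP was read by ATP-Lite luminescence.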

[10] = molecular target: Peptidyl-prolyl cis-trans isomerase NIMA-interacting 1 (Homo sapiens) (UniProt Q13526); assay: qHTS Validation Assay to Find Inhibitors of Pin1 (AID 504536; active = well fitted inhibition curve with a large enough effect in the polarisation, with a control signal flat, not every such curve was filed as active; the % refers to the polarisation)
Sequence of Peptidyl-prolyl cis-trans isomerase NIMA-interacting 1 (Homo sapiens) (Q13526 whole entry, looked up): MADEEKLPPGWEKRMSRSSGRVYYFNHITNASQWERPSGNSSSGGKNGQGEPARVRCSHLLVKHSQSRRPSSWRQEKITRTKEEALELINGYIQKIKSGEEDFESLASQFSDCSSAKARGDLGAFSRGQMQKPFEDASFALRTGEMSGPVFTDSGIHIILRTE
Method in brief: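 Fluorescence polarization competition: compounds (titration) displace HiFluor-488-labeled Pin1-1b peptide from Pin1 (0.3 uM final) in pH 7.5 HEPES buffer with DTT, 10 min at room temperature; %Activity normalized to no-enzyme wells, curves fitted.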

O=c1cc(-c2ccccc2)[nH]c2nc(Cl)ccc12
-13.6%: viability change [1]
inactive: Potency [1] | Potency [3] | Potency [4] | Potency [5]
active: Potency [2] 1.84 µM

NC(N)=NC(N)=Nc1ccccc1
-4.42%: viability change [1]
inactive: Potency [1] | Potency [6] | Potency [7] | Potency [3] | Potency [8] | Potency [5]

NC(=Nc1ccccc1)NC(=O)c1nc(Cl)c(N)nc1N
-16.8%: viability change [1]
inactive: Potency [1] | outcome [9] | Potency [10] | Potency [3] | Potency [8] | Potency [5]

O=C(O)C1CN(CCCP(=O)(O)O)CCN1 (configuration not stated)
8.53%: viability change [1]
inactive: Potency [1] | Potency [6] | Potency [2] | Potency [7] | Potency [3] | Potency [8] | Potency [5]

COc1ccc(NC(=O)c2ccc(-c3ccc(-c4noc(C)n4)cc3C)cc2)cc1N1CCN(C)CC1
inactive: Potency [1] | Potency [6] | Potency [2] | Potency [10] | Potency [7] | Potency [3] | Potency [8]
-8.26%: viability change [1]
active: Potency [5] 22.4 µM

c1ccc2nc(C3=NCCN3)ccc2c1
inactive: Potency [1] | Potency [6] | Potency [2] | Potency [10] | Potency [7] | Potency [3] | Potency [8] | Potency [4] | Potency [5]
1.31%: viability change [1]

c1ccc2c(c1)CC(N1CCN(c3cccc4c3OCCO4)CC1)C2
3.52%: viability change [1]
inactive: Potency [1] | Potency [6] | Potency [2] | Potency [10] | Potency [7] | Potency [3] | Potency [8] | Potency [4] | Potency [5]

Nc1ncnc2c1nc(Sc1ccc(Cl)cc1)n2[C@H]1OC2COP(=O)(O)O[C@@H]2C1O (some centres not stated)
3.2%: viability change [1]
inactive: Potency [1] | outcome [9] | Potency [10] | Potency [3] | Potency [8] | Potency [5]

COc1ccccc1N1CCN(CCCCN2C(=O)c3ccccc3C2=O)CC1
4.76%: viability change [1]
inactive: Potency [1] | Potency [6] | Potency [10] | Potency [7] | Potency [3] | Potency [8] | Potency [4] | Potency [5]

COc1ccc(CCn2nnnc2C2(c3ccc(C)cc3)CC2)cc1
inactive: Potency [1] | outcome [9] | Potency [10] | Potency [7] | Potency [3] | Potency [4] | Potency [5]
2.86%: viability change [1]

CN1CCc2cc(Cl)c(O)cc2[C@@H](c2ccccc2)C1
inactive: Potency [1] | outcome [9] | Potency [7] | Potency [3] | Potency [8] | Potency [5]
5.24%: viability change [1]

CN(C)CCC(c1ccc(Br)cc1)c1ccccn1 (configuration not stated)
inactive: Potency [1] | Potency [6] | Potency [2] | Potency [10] | Potency [7] | Potency [3] | Potency [8]
3.82%: viability change [1]

Cn1c(=O)c2c(nc(/C=C/c3cccc(Cl)c3)n2C)n(C)c1=O
3.93%: viability change [1]
inactive: Potency [1] | Potency [2] | Potency [10] | Potency [7] | Potency [3] | Potency [4] | Potency [5]

COc1ccc2c(c1)CCC1C2CC[C@@]2(C)C1CC[C@@H]2NCCCCCCN1C(=O)C=CC1=O (some centres not stated)
inactive: Potency [1] | Potency [6] | Potency [10] | Potency [7] | Potency [3] | Potency [4] | Potency [5]
-5.2%: viability change [1]
